Reference: PubChem BioAssay (Tox21)
Records with an inconclusive call do not appear. Active and inactive are the calls of the source. Unless noted, the call rests on the fitted dose curve; in most records, active means well fitted curve in the direction sought with a large enough effect in the repeat runs; inconclusive means weak or mixed curves; inactive means no such curve, though single readings can be large; an effect the other way counts as inactive or inconclusive.

Columns and labels:
[1] = qHTS assay to identify small molecule antagonists of the estrogen related receptor (ERR) signaling pathway - cell viability counter screen (AID 1224818);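 further: series mostly up to about 46 µM; viability measured after 17.5 h of compound exposure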
Method in brief: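 ERR reporter cells plated 6 h at 37 C/5% CO2, then compounds in DMSO pin-transferred and incubated 17.5 h at 37 C. Viability read as CellTiter-Fluor fluorescence after 30 min at 37 C.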

[2] = tested on: estrogen-related receptor alpha (ERRalpha) with PGC-1alpha coactivator, human; assay: qHTS assay to identify small molecule antagonists of the estrogen related receptor signaling pathway with the pleiotropic PPARgamma coactivator (PGC) (AID 1224821; calls by dose curve;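 further: series mostly up to about 46 µM; lower luminescence signal means antagonism of PGC/ERR signalling; nearly all actives have a fitted effect of over 50% in size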)
Method in brief: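 Quantitative HTS for antagonism: PGC/ERR cells received compounds after 6 h attachment and were incubated 18 h at 37 C, with luminescence (One-Glo) as the endpoint.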

[3] = qHTS assay to identify small molecule antagonists of the estrogen related receptor signaling pathway with the pleiotropic PPARgamma coactivator (PGC) cell viability counter screen (AID 1224822; further: series mostly up to about 46 µM)
Method in brief: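 PGC/ERR cells were seeded at 2,000 cells/well, rested 6 h at 37 C/5% CO2, then given compounds in DMSO by pin tool and incubated 17.5 h at 37 C. Viability came from CellTiter-Fluor fluorescence after 30 min.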

[4] = qHTS assay to identify small molecule agonists of the estrogen related receptor signaling pathway with the pleiotropic PPARgamma coactivator (PGC) (AID 1224823)
Method in brief: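 Cell-based luciferase assay in the NTP-supplied PGC/ERR line, 2,000 cells/well; 18 h compound exposure at 37 C, luminescence after One-Glo.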

Measured: Potency

CC(=O)[C@H]1CCC2C3CC[C@H]4C[C@H](O)CC[C@]4(C)C3CC[C@@]21C (stereo partly specified)
inactive: all assays above

CC[C@@H](C(N)=O)N1CCCC1=O
inactive: [1] | [3]
